Compounds without any hit were thinned out: in the full panel of roughly 83,000, 20% have a hit.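 The endpoint reported here, percent growth, reads 100 for growth as untreated, 0 for no net growth and -100 for all cells dead.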 A number with no mark means an inactive call. Calls of active or inactive are those of the source. Rule for the calls: active = growth percent below 10; inactive = the rest.
Tests used:
Assay in all cases: NCI-60 one-dose screen, 48 h (100 = growth as untreated, 0 = no growth, -100 = all killed)
Settings in all cases: 10 µM unless noted
[1] = test system: HCT-15 colon
[2] = test system: HT29 colon
[3] = test system: SNB-75 CNS
[4] = test system: SNB-19 CNS
[5] = test system: U251 CNS
[6] = test system: PC-3 prostate
[7] = test system: SK-MEL-5 melanoma
[8] = test system: LOX IMVI melanoma
[9] = test system: SK-MEL-28 melanoma
[10] = test system: SK-MEL-2 melanoma
[11] = test system: EKVX NSCLC
[12] = test system: SN12C renal
[13] = test system: UO-31 renal
[14] = test system: TK-10 renal
[15] = test system: ACHN renal
[16] = test system: CAKI-1 renal
[17] = test system: A498 renal
[18] = test system: CCRF-CEM leukemia
[19] = test system: MOLT-4 leukemia

Row | SMILES | growth [1] | growth [2] | growth [3] | growth [4] | growth [5] | growth [6] | growth [7] | growth [8] | growth [9] | growth [10] | growth [11] | growth [12] | growth [13] | growth [14] | growth [15] | growth [16] | growth [17] | growth [18] | growth [19]
1 | O=C(/C(=C(\C(=O)c1ccccc1)c1ccccc1)c1ccccc1)c1ccccc1 | 24% | 37.6% | 72.8% | 74% | 47.3% | 30% | 59.5% | 64.6% | 89.8% | 81.5% | 40.5% | 62.5% | 63.3% | 86.8% | 39.5% | 57.8% | 79.9% | 16.2% | -7.63% (active)
2 | NNC(=O)c1nc2ccccc2[nH]1 | 108% | 103% | 97.4% | 103% | 86.2% | 96.7% | 103% | 95.3% | 111% | 99.4% | 102% | 102% | 101% | 111% | 107% | 94.9% | 96.2% | 109% | 79.8%
3 | COc1cc(-c2cc3ncccc3c3[nH]c(=O)c4cccnc4c23)cc(OC)c1OC | 30.6% | 8% (active) | -3.35% (active) | 53.7% | 16.8% | 13.2% | -5.2% (active) | 42.5% | 68.2% | 44.6% | 33.2% | 42.7% | 36.2% | 52.2% | 46.7% | 28.4% | -18.1% (active) | 13.1% | 31.6%
4 | COc1ccc(-c2nc(Nc3ccc(-c4nc5ccccc5[nH]4)cc3)nc(N3CCOCC3)n2)cc1 | -62.2% (active) | -23.1% (active) | -19.2% (active) | 17.5% | 6.38% (active) | 2.31% (active) | -90.7% (active) | -75.6% (active) | -34% (active) | -19.2% (active) | 7.91% (active) | 40.8% | -43.5% (active) | 43.9% | 9% (active) | -56.6% (active) | -32.1% (active) | -1.84% (active) | 1.78% (active)
5 | Cn1c(=O)c2c(nc(Br)n2CC(=O)Nc2ccc(F)cc2)n(C)c1=O | 115% | 97.8% | 83.4% | 97.5% | 100% | 75.5% | 104% | 96.7% | 118% | 99.1% | 102% | 109% | 80.9% | 115% | 104% | 95.9% | 117% | 90.1% | 91.9%
6 | CCN(CC)CCCCCNc1cc(OC(=O)c2ccccc2)cc2cccnc12 | 78.5% | 20.3% | 70.9% | 101% | 98.2% | 77% | 138% | 58.1% | 121% | 140% | 102% | 95% | 92.5% | 145% | 96.6% | 91% | 81.1% | 93.9% | 55.4%
7 | COc1cnc2c(c1)C(=O)c1c-2n(CCCNC2=NCCS2)c(=O)c2cc([N+](=O)[O-])ccc12 | -60.8% (active) | -42.4% (active) | 23.7% | 27.2% | -83.9% (active) | -48.1% (active) | -41% (active) | -91.3% (active) | -35.9% (active) | 73.1% | 11.3% | 13.5% | -71% (active) | -89.2% (active) | -77.8% (active) | 13.3% | -36% (active) | -10.9% (active) | -11.3% (active)
8 | N#Cc1cnc2cc(OC[C@@H](O)CO)c(NC(=O)CC3CSSC3)cc2c1Nc1ccc(OCc2cccc(F)c2)c(Cl)c1 | 22% | -81.6% (active) | -88% (active) | -66% (active) | -70.2% (active) | -82.3% (active) | -97% (active) | -84.2% (active) | -71.9% (active) | -67.7% (active) | -68% (active) | -70.3% (active) | 50.5% | -60.5% (active) | 3.6% (active) | 62.7% | -62% (active) | -46.4% (active) | -50.4% (active)
9 | Oc1ccc(Nc2ccccc2)cc1 | 82.5% | 99.3% | 85.5% | 85.8% | 86% | 65.7% | 83% | 71.4% | 102% | 125% | 81.6% | 90.3% | 68.4% | 117% | 46.9% | 65.4% | 87.4% | 0.482% (active) | 88.6%
10 | C[C@@H]1CCCCCCCCC[C@H](O)C(=O)C[C@@H](SC[C@@H](O)C(=O)O)C(=O)O1 | 87.3% | 82.1% | 95.2% | 102% | 89.4% | 83% | 104% | 71.8% | 107% | 100% | 105% | 93.6% | 87.2% | 95.2% | 96.6% | 102% | 167% | 59.4% | 70.2%
11 | CN(C)c1ccc(C(=O)c2ccc(N(C)C)c(N)c2)cc1N | 26% | 9.95% (active) | -11.3% (active) | 45.3% | 34.4% | 49.3% | 3.25% (active) | 53.9% | 61.9% | 61.6% | 50.9% | 49.7% | 64.9% | 67.3% | 50.5% | 41% | 25% | 36.4% | 24.4%
12 | O=C(NCN1C(=O)c2cccc3cccc(c23)C1=O)N1CCC(Cc2ccccc2)CC1 | 104% | 70.1% | 89.4% | 92.5% | 97.5% | 72.9% | 101% | 97.5% | 107% | 103% | 93.4% | 99.2% | 72.2% | 98% | 101% | 82.9% | -36% (active) | 79.9% | 84.7%
13 | COc1cc(-c2cc3ncccc3c3nc(N)c4cccnc4c23)cc(OC)c1OC | 21.5% | 4.14% (active) | 6.07% (active) | 44.5% | 18.9% | 22% | 15.8% | 24.1% | 62.7% | 30.7% | 27.1% | 26.7% | 51.1% | 16.3% | 22.6% | 31.1% | -17.6% (active) | 32.5% | 20.7%
14 | Cc1ccc(N(CC(=O)Nc2ccc(S(=O)(=O)NC3CCN(C)CC3)cc2)S(=O)(=O)c2ccc(Cl)cc2)cc1 | 90.6% | 10.2% | 58.7% | 88.3% | 19.5% | 84.1% | -9.84% (active) | -58.1% (active) | -68.3% (active) | 104% | 99.4% | 85% | 83.3% | 105% | 96.6% | 89% | 84.6% | 20.9% | 70.5%
15 | COC(=O)[C@]12CC[C@@H](C)[C@H](C)[C@@H]1C1=CC[C@@H]3[C@@](C)(CC#N)C4=C(C[C@@]3(C)[C@]1(C)CC2)OC[C@]4(C)C=O | 0.689% (active) | -20.7% (active) | 19.3% | 8.5% (active) | -45.7% (active) | 9.95% (active) | -89% (active) | -99% (active) | -19.6% (active) | -40.2% (active) | -11.8% (active) | 1.64% (active) | 6.25% (active) | 3.82% (active) | 7.19% (active) | 9.24% (active) | -91.7% (active) | 1.66% (active) | 2.4% (active)
16 | Nc1nc(Br)nc2c1ncn2C1CC(O)C(CO)O1 (centres undefined) | 59.1% | 66.3% | 77.4% | 48.6% | 68.7% | 70.1% | 51.2% | 82.4% | 95.8% | 102% | 71% | 52.1% | 34.1% | 71.2% | 29.8% | 50.9% | 89.4% | 27.4% | 27.7%
